# A selection: hits, their analogues and other compounds. The true share with any hit is near 2.4%.
# D2 ag-1 – agonists of human D2 dopamine receptor | AID 485358 | activation, % at 2 µM | P14416 | 340,000 compounds, 0.53% hits | HEK293 T-REx D2 cells, calcium flux agonist mode;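 active = activation over 3 SD above normal in the single-dose calcium agonist read, cut at about 30% in these data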; note: 0% is about no effect
# Target sequence (P14416 whole entry, looked up): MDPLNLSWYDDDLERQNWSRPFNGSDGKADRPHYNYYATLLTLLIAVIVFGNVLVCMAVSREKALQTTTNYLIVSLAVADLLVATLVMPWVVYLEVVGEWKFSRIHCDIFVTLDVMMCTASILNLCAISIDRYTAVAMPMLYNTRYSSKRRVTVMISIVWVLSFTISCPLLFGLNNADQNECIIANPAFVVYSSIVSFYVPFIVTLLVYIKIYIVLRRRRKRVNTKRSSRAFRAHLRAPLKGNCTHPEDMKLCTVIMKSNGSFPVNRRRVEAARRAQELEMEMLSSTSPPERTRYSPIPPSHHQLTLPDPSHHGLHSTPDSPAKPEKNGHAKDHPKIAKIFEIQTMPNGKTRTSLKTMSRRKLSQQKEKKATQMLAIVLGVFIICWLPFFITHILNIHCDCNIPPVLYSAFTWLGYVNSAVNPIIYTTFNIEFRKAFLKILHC
#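 Tetracycline-induced HEK293 T-REx cells with force-coupled D2 receptor, plated overnight at 30 C, loaded with no-wash calcium dye. After a 10 s baseline, compound was pin-added and calcium flux read kinetically for 180 s; calcium rises flagged agonists.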
# D2 ag-2 – agonists of human D2 dopamine receptor (beta-arrestin); P14416; DiscoveRx PathHunter D2 beta-arrestin, luminescence, 90 min; 100% = 57 uM dopamine signal; activation, % (test concentration not listed); 360,000 compounds, 0.084% hits; in the data active = activation above about 40%
#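 DiscoveRx PathHunter D2 beta-arrestin cells (2,100/well) attached overnight, then compound-stimulated 90 min at 37 C in HBSS/10 mM HEPES/0.1% Tween-20 buffer; beta-galactosidase complementation read by luminescence after 1 h at ambient temperature. Dopamine 57 uM final (EC100) as control.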
# D2 antagonist – antagonists of human D2 dopamine receptor; P14416; HEK293 TREx D2 cells, calcium flux, dopamine EC80; inhibition, % at 10 µM; 340,000 compounds, 2% hits; in the data active = inhibition above about 30%; inactive = below that, where a call was filed; note: 0% is about no effect
#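 Tetracycline-induced HEK293 T-REx cells expressing D2 force-coupled to calcium signalling were dye-loaded, exposed to compound for 180 s, then challenged with an EC80 of dopamine; calcium flux was followed kinetically for a further 180 s.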
# D2 PAM-1 – positive allosteric modulators of human D2 dopamine receptor; P14416; 360,000 compounds, 0.23% hits; DiscoveRx D2 beta-arrestin cells, luminescence, 90 min; 100% = 57 uM dopamine signal; potentiation, % (concentration not given with the values); in the data active = potentiation above about 50%
#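 D2 cells co-treated with compound plus 50 nM dopamine (EC20) for 90 min at 37 deg C to detect potentiation. Beta-arrestin recruitment was read as enzyme-fragment luminescence after 1 h at ambient temperature. Full response was set by 57 uM dopamine.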
# D2 PAM-2 – positive allosteric modulators of human D2 dopamine receptor; P14416; HEK293 T-REx D2, calcium flux, EC20 dopamine potentiation; potentiation, % at 10 µM; 340,000 compounds, 0.34% hits; AID 485347;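 active = potentiation over 3 SD above the plate norm, cut at about 30% in these data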; note: 0% is about no effect
#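 Tetracycline-induced HEK293 T-REx cells force-coupled to calcium signalling expressed D2; compounds were pin-added after a 10 s baseline, read kinetically 180 s, then an EC20 dopamine challenge followed with a further 180 s calcium read.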
# * hit, by the source's call; x = no result given.
SMILES,D2 ag-1,D2 ag-2,D2 antagonist,D2 PAM-1,D2 PAM-2
CCc1cccc(C)c1NC(=O)Cn1ccn(-c2cccc(OC)c2)c(=O)c1=O,0,x,x,x,-7
CCOc1ccc(N(C(=O)c2snc(C(N)=O)c2N)C(C(=O)NC2CCCC2)C(C)C)cc1 (stereo unspecified),-1,-3,-5,-7,31*
O=C(c1ccc2c3c(cccc13)CC2)C1CCCN(Cc2ccc(OCCO)cc2)C1 (stereo unspecified),0,0,31*,-5,-32
O=C(NCc1ccc(F)cc1)c1c(O)nc2ccccn2c1=O,0,x,x,x,5
COc1ccc(OC)c(N2C(=O)CC(Cc3ccc(C)cc3)C2=O)c1 (stereo unspecified),-1,0,-2,3,35*
Fc1ccc(NC(=S)N/N=C/c2cccc(Br)c2)c(F)c1,0,-2,2,2,48*
CN1CCN(CCC(=O)Nc2cccc(Br)c2)CC1,0,-1,7,-11,-14
O=C(Nc1ccccc1-c1ccccc1)NC1CC2CCCC(C1)N2Cc1ccc(F)cc1 (stereo unspecified),0,-1,52*,-25,-25
COc1ccc(C(C)(C)C)cc1NC(=O)COC(=O)CSCc1c(C)noc1C,-1,-4,36*,-28,0
COc1ccc(-c2cc3ccc(O)c(CN4CCCC4)c3oc2=O)cc1OC,3,x,x,x,15
CCn1c(=O)c2cc(C(=O)NC3CCC(C)CC3)sc2c2ccccc21 (stereo unspecified),0,x,x,x,0
CCSc1ccc2c(c1)N(CCCN1CCN(C)CC1)c1ccccc1S2,1,-6,83*,-37,-23
Nn1c(SCCOc2ccccc2)nnc1-c1cccnc1,1,-4,33*,-2,1
O=C(Nc1ccc(OCc2cc(=O)n3c4c(sc3n2)CCCC4)cc1)c1ccccc1,0,x,x,x,4
CN(Cc1c(C(=O)N/N=C/c2ccc(F)cc2)nnn1-c1nonc1N)C1CCCCC1,-1,-3,10,-1,-8
COC(C[C@H]1O[C@@H]1[C@@H](O)[C@H](C)OCc1ccccc1)OC,0,-1,36*,-1,8
c1ccc(CNc2nc3ccccc3n3cnnc23)cc1,0,-2,-3,-3,41*
Cc1ccccc1N(C)C(=O)c1noc2c1COc1ccccc1-2,6,x,x,x,-24
O=C1CCCc2c1[nH]c1ccc(CN3CCCCC3)cc21,0,-1,51*,-16,-20
COC(=O)c1cc2n(n1)CCN(Cc1ccc(OC)cc1)C2=O,0,2,-4,-3,-4
Cc1nn(C)c(C)c1N1C(=O)c2cccc3c(N)ccc(c23)C1=O,115*,-1,26,-4,2
Cc1cc(NC(=O)c2cc(-c3ccc(OC(C)C)cc3)nc3ccccc23)no1,2,0,-21,-2,30*
CC1Oc2ccccc2C=C1/C=C1/SC(N2CCOCC2)=NC1=O (stereo unspecified),0,-1,-8,-1,36*
O=C(NCc1nc2ccccc2[nH]1)c1cccc(S(=O)(=O)N2CCOCC2)c1,0,-3,38*,-9,-2
COc1ccc(CNC(=O)CCc2nc(-c3ccc(C)cc3)no2)c(OC)c1,-1,x,x,x,3
SMILES,D2 ag-1,D2 ag-2,D2 antagonist,D2 PAM-1,D2 PAM-2
COc1cccc(Nc2c3c(nc4nncn24)CCC3)c1,1,x,x,x,20
COC(=O)c1c(-c2cccs2)csc1NC(=O)c1cc(OC)cc(OC)c1,2,x,x,x,7
COCC1CCN(C(=O)c2ccc3oc(CCCc4ccccc4)nc3c2)C1 (stereo unspecified),1,-2,4,14,44*
Cc1cc(C)c(S(=O)(=O)NCc2csc(-c3ccccc3)n2)c(C)c1,1,x,x,x,-8
Cn1c(SCC(=O)c2ccc3c(c2)NC(=O)CO3)nc2ccccc21,2,5,-13,-5,3
CCc1ccc(C2=NN(CCC(=O)NCCc3ccccc3)C(=O)CC2)cc1,1,x,x,x,-18
CC1CCN(C(=O)Cn2cc(SCC(=O)NCc3ccccc3Cl)c3ccccc32)CC1,x,x,x,x,-10
Cc1cc(C(=O)COC(=O)c2ccc[nH]c2=O)c(C)n1C,1,-1,-15,19,2
CCc1nn2c(=O)cc(COC(=O)c3ccccc3NC(=O)c3cccs3)nc2s1,-3,x,x,x,-3
COc1cc(/C=C2\S/C(=N/S(=O)(=O)Cc3ccccc3)NC2=O)c([N+](=O)[O-])cc1OC,x,-5,x,-15,1
Cc1cc(N2CCCC2)ccc1/C=C1\NC(=S)N(C)C1=O,36*,-1,10,-5,-7
Cc1ccc(C(=O)N2CCC(C(=O)c3ccc(F)cc3)CC2)cc1,x,-2,x,-20,x
CC1CCN(Cc2c(C(=O)N/N=C/c3cccc(Cl)c3)nnn2-c2nonc2N)CC1,0,1,-8,-13,38*
O=c1c(S(=O)(=O)c2ccccc2)cn(Cc2ccc(F)cc2)c2cc(N3CCCCC3)c(F)cc12,1,x,x,x,-10
O=c1[nH]c(C2CCN(S(=O)(=O)c3ccccc3C(F)(F)F)CC2)nc2c1nnn2Cc1cccc(F)c1,0,5,43*,-1,5
CCOC(=O)c1c(C)[nH]c(C)c1S(=O)(=O)N(C)CC(=O)Nc1ccc(C)cc1C,0,x,x,x,-3
N#CCCN(C1CCCCC1)S(=O)(=O)c1cccc2nsnc12,-4,0,-1,0,0
COc1ccccc1N1CCN(C(=O)c2cc3c(=O)n(C)c4ccccc4c3s2)CC1,-1,x,x,x,10
COc1ccc(CCNC(=O)c2nonc2N)cc1OC,0,1,7,-15,-1
Clc1ccc(OCCCN2CCCCC2)c(Br)c1,1,2,38*,-46,-21
COc1ccc(/C=C/C(=O)Nc2ccccc2C(F)(F)F)cc1,-1,-1,5,-10,4
CCN(CC)c1ccc2cc(-c3nnc(-c4ccccc4)o3)c(=O)oc2c1,116*,-1,38*,-2,-7
CC1CCN(CCOCCOc2ccc(Br)cc2Cl)CC1,x,-3,x,-38,x
c1ccc(-c2csc3nnc(SCc4ccc5c(c4)OCCO5)n23)cc1,1,-3,10,-7,43*
CC(C)NC(=O)CN1C(=O)C(C)(C)Oc2ccc(C(=O)NC3CCCCC3)cc21,0,-5,32*,-17,-24
CC1=CC2=NC(=O)CC(C)(C(=O)N(CC(=O)NC3CCCC3)c3cc(C)cc(C)c3)N2C=C1 (stereo unspecified),0,1,60*,-7,10

# Compound activity (PubChem)
